Measurements published in PubChem BioAssay AID504652 (National Center for Advancing Translational Sciences (NCATS), 2011).
The whole screen tested about 360,000 compounds, of which about 11,000 (3.1%) were called active. The full list was thinned out, with actives kept by preference. A number with no mark means an inactive call. Rule as the data show it: active = activity change below about -30%; inactive = the rest.
% is scaled to controls: 0 for no effect and ±100 for the full control effect.

Each compound was assayed against D(1A) dopamine receptor (Homo sapiens) (UniProt P21728) (assay: Antagonist of Human D 1 Dopamine Receptor: qHTS). Conditions: HEK293 TREx D1 cells, calcium flux, dopamine EC80; at 10 µM; active compounds read low.
Chain of D(1A) dopamine receptor (Homo sapiens) (P21728 whole entry, looked up): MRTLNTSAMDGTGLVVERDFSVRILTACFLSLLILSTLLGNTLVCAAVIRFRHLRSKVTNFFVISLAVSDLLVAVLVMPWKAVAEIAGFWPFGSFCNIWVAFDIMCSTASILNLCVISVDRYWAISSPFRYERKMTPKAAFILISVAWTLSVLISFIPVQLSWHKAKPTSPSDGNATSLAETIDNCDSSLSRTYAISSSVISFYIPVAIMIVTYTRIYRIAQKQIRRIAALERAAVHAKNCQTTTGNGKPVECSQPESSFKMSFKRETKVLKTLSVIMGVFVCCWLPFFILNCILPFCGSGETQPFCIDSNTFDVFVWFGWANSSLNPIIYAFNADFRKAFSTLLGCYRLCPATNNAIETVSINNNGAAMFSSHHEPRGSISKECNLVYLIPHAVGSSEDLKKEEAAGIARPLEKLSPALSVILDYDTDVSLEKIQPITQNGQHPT
Source text: Dopamine receptors (DARs) are involved in the etiology and/or therapy of a number of neuropsychiatric and endocrine disorders. For instance, all receptor-based antiparkinsonian drugs work via stimulating the […] DAR subtype whereas all FDA-approved antipsychotic agents are antagonists of this receptor. […] There are three different types of allosteric modulators that we are seeking, two of which will stimulate or augment receptor signaling, allosteric agonists and potentiators, while the third, allosteric antagonists, will attenuate receptor signaling. The present primary screening assay measures compound antagonism after an EC80 addition of dopamine by tracking calcium flux in a […], inducible Hek293 Trex D1 cell line. NIH Chemical Genomics Center [NCGC] NIH Molecular Libraries Probe Centers Network [MLPCN] MLPCN Grant: NS064831-01 Assay Submitter (PI): David Sibley
Freshly passaged cells are plated in 1536 well black, clear bottom plates at a density of 4000 cells/well in 3 ul of complete media containing 1x tetracycline inducer. After an overnight incubation at 30 C in 5% CO2, cells are loaded with 2 ul of the no wash Calcium Assay Kit (ABD Bioquest) and incubated at room temperature for 30 to 90 minutes. Agonist read: A 10 cycle (1 second/cycle) baseline measurement is taken and then the FDSS online 1536 pintool delivers 23 nl of compound library (as well as dopamine controls) to the plate. The plate is measured for kinetically at 1 cycle/sec for 180 seconds. Following the 180 second read, 1 ul of an EC80 (negative modulation assay) is delivered by an onboard pipette head. Measurements are taken kinetically for an additional 180 seconds.
With `Cn1c(O)c(C=Nc2ccc3c(c2)CCC3)c(=O)n(C)c1=O` the activity change, negative = inhibition was -5.53%.
In the case of `COC(=O)C1=C(c2ccccc2OCc2ccccc2)C[C@@H]2CC[C@H]1N2C(=O)NCc1ccc(OC)cc1`, the activity change, negative = inhibition is reported as -30.4% (active).
`COC(=O)C1=C(c2cccc(OCc3ccccc3)c2)C[C@@H]2CC[C@H]1N2C(=O)NNCc1ccccc1` showed an activity change, negative = inhibition of -14.3%.
For `COc1ccc(-c2nc(CS(=O)CC(=O)N3CCC4(CC3)OCCO4)c(C)o2)cc1` (configuration not stated), the activity change, negative = inhibition was -3.25%.
`Cc1ccc(-n2c(/C=C/c3cccc(C(F)(F)F)c3)nc3ccccc3c2=O)cc1` gave an activity change, negative = inhibition of 11.5%.
Compound `CSc1nc2ccc(C)cc2c(=O)n1-c1cccnc1` has an activity change, negative = inhibition of 7.08%.
In the case of `Cn1c(O)c(C(=Nc2ccc(F)cc2)c2ccccc2)c(=O)n(C)c1=O`, the activity change, negative = inhibition is reported as -33.5% (active).
In the case of `CC(C)CN1CCN(Cc2ccccc2C(F)(F)F)CC1CCO` (configuration not stated), the activity change, negative = inhibition is reported as 0.591%.
For `C=CCn1c(O)c(/C=N/N2CCOCC2)c(=O)[nH]c1=S`, the activity change, negative = inhibition was 6.62%.
`Cc1ccccc1NC(=O)COC(=O)c1cc(C)n(C2CC2)c1C` was tested, and the activity change, negative = inhibition was 2.42%.
With `O=C(COC(=O)c1ccccc1)Nc1ccc(Cl)cc1C(=O)c1ccccc1` the activity change, negative = inhibition was -31.5% (active).
In the case of `c1cncc(CNCCc2c[nH]c3ccccc23)c1`, the activity change, negative = inhibition is reported as -33.9% (active).
`C[C@]12CC[C@H](O)C[C@H]1CC[C@@H]1C2CC[C@]2(C)[C@@H](C3=CC(=O)OC3)[C@@H](O)C[C@]12O` (some centres not stated) showed an activity change, negative = inhibition of -17.2%.
For `O=C(CCCn1c(=O)[nH]c2cc(Cl)ccc2c1=O)N1CCC2(CC1)OCCO2`, the activity change, negative = inhibition was -7.09%.
In the case of `Cc1ccc(Cn2c(C)c3cnn(CC(=O)N4CCC5(CC4)OCCO5)c(=O)c3c2C)cc1`, the activity change, negative = inhibition is reported as -49.4% (active).
`CC(C)n1c(=O)c(C=Nc2ccc(Br)cc2)c(O)n(Cc2ccco2)c1=O` gave an activity change, negative = inhibition of 14%.
Work on `CC(C)c1ccc(OCC(=O)N2CCCN(C)CC2)cc1` yielded an activity change, negative = inhibition of -12.3%.
For `CN1CCN(C(=O)COc2ccc(C(C)(C)C)cc2Br)CC1`, the activity change, negative = inhibition was -15.7%.
In the case of `CC(C)Oc1cccc(C(=O)C2CCCN(C3CCOCC3)C2)c1` (configuration not stated), the activity change, negative = inhibition is reported as -26.6%.
`CC(C)c1c(CN(C)C(C)Cc2ccccc2)n(C)n(-c2ccccc2)c1=O` (configuration not stated) showed an activity change, negative = inhibition of -2.93%.
Work on `Cn1cc(C(=O)OCC(=O)N2CCCC2)c2ccccc21` yielded an activity change, negative = inhibition of -0.659%.
In the case of `CCOP(=O)(OCC)C(NC(=O)NC)C(N)=O` (configuration not stated), the activity change, negative = inhibition is reported as 4.22%.
For `CN(C)CC1CCCCC1=O` (configuration not stated), the activity change, negative = inhibition was 9.1%.
In the case of `COc1c(O)ccc2c1-c1c3c(cc4c1C(C2)N(C)CC4)OCO3` (configuration not stated), the activity change, negative = inhibition is reported as -68% (active).
Compound `COC(=O)C1=C(c2ccc(F)cc2OCc2ccccc2)C[C@@H]2CC[C@H]1N2C(=O)NCc1ccc(C(C)(C)C)cc1` has an activity change, negative = inhibition of -11.5%.
For `Cc1cccc(-n2c(O)c(/C=N/N3CCOCC3)c(=O)[nH]c2=S)c1`, the activity change, negative = inhibition was -42.1% (active).
`COC(=O)C1=C(c2ccc(Cl)c(C(F)(F)F)c2)C[C@@H]2CC[C@H]1N2C(=O)NC(C)C` showed an activity change, negative = inhibition of -3.99%.
